High-throughput results from PubChem.
PAFAH1B2 inh: inhibitors of human PAFAH1B2 | actives 1.2% (n = 340,000) | inhibition, % at 3.39 µM | AID 492953 | recombinant PAFAH1B2, FP-rhodamine activity probe, fluorescence polarization;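 active = inhibition above the mean of all tested compounds plus 3 SD, cut at about 24% in these data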
PAFAH2 inh: inhibitors of human PAFAH2; inhibition, % at 3.39 µM; recombinant PAFAH2, FP-rhodamine activity probe, fluorescence polarization; AID 492956; actives 0.99% (n = 340,000); Q99487;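 active = inhibition above the mean over all tested compounds plus 3 SD, cut at about 30% in these data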;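 also: inhibitors block probe labeling of enzyme so polarization drops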
PAFAH1B3 FP inh: inhibitors of human PAFAH1B3; actives 0.28% (n = 340,000); recombinant PAFAH1B3, FP-rhodamine probe, fluorescence polarization; inhibition, % at 3.39 µM;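 active = inhibition above the screen-wide average of all tested compounds plus 3 SD, cut at about 25% in these data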
Target sequence (Q15102 whole entry, looked up): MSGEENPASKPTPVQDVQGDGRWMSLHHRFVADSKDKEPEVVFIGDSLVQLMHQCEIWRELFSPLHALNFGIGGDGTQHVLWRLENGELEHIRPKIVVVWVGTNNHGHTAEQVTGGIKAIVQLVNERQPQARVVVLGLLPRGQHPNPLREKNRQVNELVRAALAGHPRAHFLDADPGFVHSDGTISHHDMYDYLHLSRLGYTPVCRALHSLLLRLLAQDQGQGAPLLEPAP
Fh CTSL1 inh: blocks F. hepatica cathepsin L1 in PFM18AAP counter-screen. recombinant F. hepatica cathepsin L1, Z-Leu-Arg-MCA fluorescence. inhibition, % at 5.96 µM. AID 1906. actives 0.49% (n = 300,000);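 active = inhibition above the mean of all tested compounds plus 3 SD, set per screening campaign, cut at about 17% in these data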
PP5 primary: PP5 (human) phosphatase inhibition | P53041 | purified PP5c, OMFP substrate fluorescence | inhibition, % at 6.7 µM | actives 0.18% (n = 320,000);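 active = inhibition above the campaign's mean inhibition across all tested compounds plus 3 SD, cut at about 9.5% in these data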
pPAFAH inh: pPAFAH (human) enzyme inhibition | Q13093 | recombinant pPAFAH, FP-rhodamine probe fluorescence polarization | inhibition, % at 3.39 µM | actives 1.5% (n = 330,000) | AID 463082;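 active = inhibition above the mean inhibition across the screen plus 3 SD, cut at about 25% in these data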;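 also: inhibitors block binding of the rhodamine activity-based probe so polarization drops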
Numbers stand for hits; 0 = inactive; - = no result shown. Rows were chosen to be rich in hits. Some 3% of all compounds tested hit in one or more screens of this group.

SMILES	PAFAH1B2 inh	PAFAH2 inh	PAFAH1B3 FP inh	Fh CTSL1 inh	PP5 primary	pPAFAH inh
COC(=O)CN(C#N)c1nc(OC)nc(N(C)C)n1	0	0	0	40	0	0
Cc1cc(C(=O)OCC(N)=O)c(C)n1-c1ccccc1	0	0	0	0	0	0
CCn1c(CSc2nccn2C)nc2cc(C(=O)O)ccc21	30	0	0	0	0	0
O=C(COC(=O)Cc1ccc(Br)cc1)Nc1ccc(Cl)cn1	0	0	0	-	-	25
NS(=O)(=O)c1ccc(CCNC(=O)c2ccc3nccnc3c2)cc1	0	0	0	-	-	30
O=C1CCC(c2ccc3c(c2)CCC3)=NN1	0	0	0	0	0	0
N#C/C(=C/c1ccco1)C(N)=S	0	34	0	0	0	33
CC1CC(C)CN(C(=O)COC(=O)c2ccc3c(c2)OCCO3)C1 (configuration not stated)	0	0	0	-	-	0
COc1ccc(NS(=O)(=O)c2cc(NC(=O)C(CC(C)C)NC(N)=O)ccc2N2CCOCC2)cc1 (configuration not stated)	0	0	0	-	-	-
O=C1C=CC(=O)c2c(O)c(N3CCN(CCO)CC3)c(Cl)c(O)c21	28	41	50	-	-	-
O=C(Nc1ccc(Br)cn1)c1ccc(COc2c(F)c(F)cc(F)c2F)o1	0	0	0	-	0	0
Cc1oc2ccc(OCc3ccc(F)cc3)cc2c1C(=O)O	25	0	0	0	0	0
NS(=O)(=O)c1ccc(NC(=O)C2(c3ccccc3)CCCC2)cc1	27	0	0	0	0	0
Oc1ccc(Cl)cc1N=Nc1ccccc1	0	0	0	0	0	0
O=C(COC(=O)CC1CC2CCC1C2)NC(=O)NCc1ccco1 (configuration not stated)	25	0	0	0	0	0
CSc1nc2sc3c(c2c(=O)[nH]1)CC(C)(C)OC3	0	0	0	0	0	0
COc1cc(C(=O)Nc2c(C(=O)O)[nH]c3ccccc23)cc(OC)c1OC	0	0	0	-	-	-
Cc1ccc(-c2nn(-c3ccccc3)cc2C2CC(c3cccs3)=NN2C(=O)CCC(=O)O)cc1 (configuration not stated)	0	0	0	0	0	0
CCOC(=O)c1ccc(S(=O)(=O)N2CCN(CCc3ccncc3)CC2)cc1	0	0	0	-	-	0
CN(c1ccccc1)c1nccc(=O)[nH]1	0	0	0	0	0	0
COc1cccc(C(=O)OCC(=O)NC23CC4CC(CC(C4)C2)C3)c1	0	82	0	-	-	27
CCCn1c(SCC(=O)N2CC(=O)Nc3ccccc32)n[nH]c1=O	0	0	0	-	-	0
O=C(CCS(=O)(=O)c1ccc2c(c1)NC(=O)CS2)NCCc1ccccc1	0	0	0	0	0	0
Cc1[nH]c(=O)c(Cc2ccccc2)c(O)c1C#N	0	0	0	0	0	0
CCCn1c(CN2CCN(C(=O)OCC)CC2)nc2cc(NC(=O)CC)ccc21	0	0	0	0	0	0
SMILES	PAFAH1B2 inh	PAFAH2 inh	PAFAH1B3 FP inh	Fh CTSL1 inh	PP5 primary	pPAFAH inh
CCOc1ccc(C2C3=C(CCCC3=O)Nc3ccc4ncccc4c32)cc1 (configuration not stated)	0	0	0	0	0	29
N#Cc1c(N)sc(=S)c2c1CCCCC2	0	45	0	0	0	29
Cc1ccc(-n2c(Cc3cccn3C)nnc2SCC(=O)NCc2ccco2)cc1	0	0	0	0	0	29
CCOc1ccc(NS(=O)(=O)c2cc3c4c(c2)C(C)C(=O)N4CCC3)cc1 (configuration not stated)	0	0	0	0	0	26
CSc1ccccc1NC(=O)COC(=O)CCC(=O)c1ccc(F)cc1	0	0	0	-	-	0
COc1ccc([C@@H]2CC=C(C(=O)O)[C@H](c3ccc(C(C)(C)C)cc3)N2S(=O)(=O)c2ccc(C)cc2)cc1OC	0	0	0	-	-	0
O=C(N=C1SC2CS(=O)(=O)CC2N1Cc1ccc(F)cc1)C1CCCO1 (configuration not stated)	0	0	0	0	0	0
